From PubChem BioAssay (Tox21)
Unmarked numbers belong to inactive results. Results filed as inconclusive are left out. A call without a number means that no potency is given here. Calls of active or inactive are those of the source. Unless noted, the call rests on the fitted dose curve.

Assays:
[1] = Nuclear factor erythroid 2-related factor 2/antioxidant responsive element (Nrf2/ARE) small molecule agonists: qHTS cell viability counter screen in human keratinocytes (AID 1919968; active means well fitted curve in the direction sought with a large enough effect in the repeat runs; an effect the other way counts as inactive or inconclusive; further: nearly all actives have a fitted effect of over 55% in size; further: potency means the concentration at half of the fitted maximal effect)
Method in brief: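 Measured as CellTiter-Fluor fluorescence, this readout tracks cytotoxicity in the same wells as the ARE-luciferase screen. HaCaT reporter cells (1,500/well) received compounds after a 5 h pre-incubation and were exposed for 23 h.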

[2] = Nuclear factor erythroid 2-related factor 2/antioxidant responsive element (Nrf2/ARE) small molecule agonists: luciferase reporter gene qHTS assay in human keratinocytes (AID 1919969); further: nearly all actives have a fitted effect of over 35% in size; further: potency means the concentration at half of the fitted maximal effect
[3] = molecular target: Gonadotropin-releasing hormone receptor (Homo sapiens) (UniProt P30968); assay: Human gonadotropin-releasing hormone receptor (GnRHR) small molecule agonists, calcium flux assay in GnRHR-HEK293 cells (AID 1920063); further: nearly all actives have a fitted effect of over 35% in size; further: potency means the concentration at half of the fitted maximal effect
Method in brief: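 Fluorescence kinetics (480 nm excitation, 540 nm emission; 3 min, 1 s steps) report calcium mobilisation in human GnRHR-HEK293 cells in agonist mode. Dye incubation: 1 h, 37 C.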

[4] = molecular target: KiSS-1 receptor (Homo sapiens) (UniProt Q969F8); assay: Human kisspeptin (KISS1R) small molecule agonists, calcium flux assay in KISS1R-HEK293 cells (AID 1920064; active means well fitted curve in the direction sought with a large enough effect in the repeat runs; an effect the other way counts as inactive or inconclusive)
Method in brief: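 Measures KISS1R agonism through calcium-sensitive dye fluorescence in stably transfected HEK293 cells, read for 3 min after pin-tool compound delivery; 15-point titrations in triplicate.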

[5] = G protein-coupled receptor (GPCR) small molecule agonists, calcium flux assay: HEK293 wild type cell line counter screen (AID 1920065)
Method in brief: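 Readout: fluorescence at 480 nm excitation/540 nm emission, sampled at 1 s intervals for 3 min. Cells had been cultured 18 h, then dye-loaded 1 h at 37 C before compound or ATP addition.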

[6] = p53 small molecule agonists, cell-based qHTS assay with human liver microsomes (AID 1963577)
Method in brief: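 p53RE-bla reporter cells were pre-incubated 5 h at 37 C, then treated with compounds plus human liver microsomes (0.5 mg/mL final) and NADPH (0.5 mg/mL final) for 16 h at 37 C. Beta-lactamase activity was read by LiveBLAzer fluorescence after 2 h at room temperature.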

[7] = p53 small molecule agonists, cell-based qHTS assay with rat liver microsomes (AID 1963578)
Method in brief: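 p53RE-bla cells were exposed to compounds together with rat liver microsomes (0.5 mg/mL final) and NADPH (0.5 mg/mL final) for 16 h at 37 C, then read by LiveBLAzer beta-lactamase fluorescence after 2 h at room temperature.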

[8] = p53 small molecule agonists, cell-based qHTS assay with human liver microsomes: qHTS cell viability counter screen (AID 1963579); further: nearly all actives have a fitted effect of over 45% in size; further: potency means the concentration at half of the fitted maximal effect
Method in brief: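 p53RE-bla cells (4,000/well) were pre-incubated 5 h at 37 C, then given compounds in DMSO plus human liver microsomes (0.5 mg/mL final) and NADPH (0.5 mg/mL final) for 16 h at 37 C. Viability was read by CellTiter-Glo luminescence.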

[9] = p53 small molecule agonists, cell-based qHTS assay with rat liver microsomes: qHTS cell viability counter screen (AID 1963580); further: nearly all actives have a fitted effect of over 45% in size; further: potency means the concentration at half of the fitted maximal effect
Method in brief: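 Viability is assessed in parallel with the p53 reporter read: HCT-116 p53RE-bla cells receive compounds plus rat microsomes and NADPH (0.5 mg/mL final apiece), incubate 16 h at 37 C, and then CellTiter-Glo luminescence is recorded.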

[10] = p53 small molecule agonists, cell-based qHTS assay (AID 1963582; active means well fitted activation curve with a large enough effect in the signal ratio in the repeat runs, not every such curve was filed as active; the % refers to the signal ratio)
Method in brief: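 Compounds are pin-transferred in DMSO onto p53RE-bla cells and incubated 16 h at 37 C. The B/G FRET beta-lactamase substrate is then applied for 2 h at RT and fluorescence recorded.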

[11] = molecular target: Muscarinic acetylcholine receptor M1 (Homo sapiens) (UniProt P11229); assay: Cholinergic receptor muscarinic 1 (CHRM1) small molecule antagonists, cell-based qHTS assay (AID 1963588); further: nearly all actives have a fitted effect of over 40% in size
Method in brief: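 CHRM1-CHO calcium-flux assay, antagonist mode. Cells were seeded 18 h, dye-loaded 1 h at 37 C and given compound for 5 min at RT, then acetylcholine was added at 50nM. FDSS fluorescence was read 3 min; 15 concentrations, three runs.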

[12] = molecular target: Muscarinic acetylcholine receptor M1 (Homo sapiens) (UniProt P11229); assay: Cholinergic receptor muscarinic 1 (CHRM1) small molecule agonists, cell-based qHTS assay (AID 1963589); further: nearly all actives have a fitted effect of over 35% in size
Method in brief: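 Each compound was tested at 15 concentrations across three independent runs on dye-loaded CHO cells stably expressing human CHRM1, reading intracellular calcium fluorescence kinetically at 1 sec intervals.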

[13] = cAMP Responsive Elements (CRE) small molecule agonists, cell-based qHTS assay (AID 1963590)
Method in brief: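 Cell line: CRE-bla HEK 293T; medium DMEM/10% dialyzed FBS/0.1 mM NEAA/1 mM pyruvate/25 mM HEPES; 3 h compound exposure; beta-lactamase FRET readout after 2 h substrate loading at RT.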

[14] = cAMP Responsive Elements (CRE) small molecule antagonists, cell-based qHTS assay (AID 1963591; active means well fitted inhibition curve with a large enough effect in the signal ratio in the repeat runs, not every such curve was filed as active; the % refers to the signal ratio)
Method in brief: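 Inhibition of NKH477-driven (0.25 uM final) CRE-beta-lactamase signal in HEK293T cells, 3 h compound exposure at 37 °C, detected by FRET substrate fluorescence.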

[15] = molecular target: Beta-2 adrenergic receptor (Homo sapiens) (UniProt P07550); assay: Adrenergic beta2 receptor (ADRB2) small molecule antagonists, cell-based qHTS assay (AID 1963592); further: nearly all actives have a fitted effect of over 50% in size; further: potency means the concentration at half of the fitted maximal effect; on activity change, negative = inhibition: series mostly up to about 92 µM
Method in brief: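 Cells (CHO, stable ADRB2 overexpression) incubated 18-20hr at 37C; compounds added from DMSO; agonist mix (1nM isoproterenol, 100uM IBMX, 25uM Ro-20-1724) added; 0.5hr RT; d2-cAMP and anti-cAMP-cryptate added; 1hr RT; 665/615 nm read.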

[16] = molecular target: D(2) dopamine receptor (Homo sapiens) (UniProt P14416); assay: Dopamine D2 receptor (DRD2) small molecule agonists, cell-based qHTS assay (AID 1963594); further: nearly all actives have a fitted effect of over 35% in size
Method in brief: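 HEK293 cells stably expressing human DRD2, pre-treated with PDE inhibitor Ro20-1724 (0.1 mM final) and compound 10 min at room temperature, then stimulated with NKH477 (200nM […]) for 30 min. cAMP read by HTRF (665/620 nm).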

[17] = molecular target: D(2) dopamine receptor (Homo sapiens) (UniProt P14416); assay: Dopamine D2 receptor (DRD2) small molecule antagonists, cell-based qHTS assay (AID 1963595; active means well fitted inhibition curve with a large enough effect in the signal ratio in the repeat runs, with a control signal flat; the % refers to the signal ratio; further: potency means the concentration at half of the fitted maximal effect)
Method in brief: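 HEK293 cells stably expressing DRD2, preincubated with 0.1 mM Ro20-1724 and compounds 10 min, were stimulated with 200 nM NKH477 plus 12 nM quinpirole for 30 min at room temperature; cAMP measured by HTRF (665/620 nm).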

[18] = molecular target: 5-hydroxytryptamine receptor 2A (Homo sapiens) (UniProt P28223); assay: 5-hydroxytryptamine receptor 2A (HTR2A) small molecule antagonists, cell-based qHTS assay (AID 1963586); further: nearly all actives have a fitted effect of over 45% in size; further: potency means the concentration at half of the fitted maximal effect
Method in brief: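 Antagonist-mode intracellular calcium assay: DOI (4 nM) added after 5 min compound pre-incubation at room temperature to dye-loaded HTR2A-CHO cells. Fluorescence followed for 3 min, sampled every second.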

[19] = molecular target: 5-hydroxytryptamine receptor 2A (Homo sapiens) (UniProt P28223); assay: 5-hydroxytryptamine receptor 2A (HTR2A) small molecule agonists, cell-based qHTS assay (AID 1963587); further: nearly all actives have a fitted effect of over 30% in size; further: potency means the concentration at half of the fitted maximal effect
Method in brief: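 CHO cells stably expressing human HTR2A, plated 18 h, loaded with calcium dye 1 h at 37 C. Agonist mode: compounds added and intracellular calcium fluorescence recorded kinetically for 2 min at 1 sec intervals.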

[20] = molecular target: Beta-2 adrenergic receptor (Homo sapiens) (UniProt P07550); assay: Adrenergic beta2 receptor (ADRB2) small molecule agonists, cell-based qHTS assay (AID 1963593);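 further: CHO cells stably overexpressing human ADRB2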
Method in brief: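 CHO cells stably over-expressing ADRB2 were plated overnight at 37C, then dosed with compounds plus a stimulation mix containing 100uM IBMX and 25uM Ro-20-1724 for 0.5hr at room temperature. cAMP was measured by HTRF competition, 1hr.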

Sequence of D(2) dopamine receptor (Homo sapiens) (P14416 whole entry, looked up): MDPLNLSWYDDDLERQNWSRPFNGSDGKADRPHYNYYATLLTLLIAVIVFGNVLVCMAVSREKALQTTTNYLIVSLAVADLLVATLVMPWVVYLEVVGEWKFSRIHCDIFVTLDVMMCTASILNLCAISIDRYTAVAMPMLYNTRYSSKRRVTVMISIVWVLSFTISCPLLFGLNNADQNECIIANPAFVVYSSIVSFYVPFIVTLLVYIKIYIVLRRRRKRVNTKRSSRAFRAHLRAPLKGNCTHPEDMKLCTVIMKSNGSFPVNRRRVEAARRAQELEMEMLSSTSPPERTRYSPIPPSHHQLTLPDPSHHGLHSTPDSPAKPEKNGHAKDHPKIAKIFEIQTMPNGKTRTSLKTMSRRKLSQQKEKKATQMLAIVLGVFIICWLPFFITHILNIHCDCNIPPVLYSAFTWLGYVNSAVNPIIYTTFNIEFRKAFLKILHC
Sequence of Muscarinic acetylcholine receptor M1 (Homo sapiens) (P11229 whole entry, looked up): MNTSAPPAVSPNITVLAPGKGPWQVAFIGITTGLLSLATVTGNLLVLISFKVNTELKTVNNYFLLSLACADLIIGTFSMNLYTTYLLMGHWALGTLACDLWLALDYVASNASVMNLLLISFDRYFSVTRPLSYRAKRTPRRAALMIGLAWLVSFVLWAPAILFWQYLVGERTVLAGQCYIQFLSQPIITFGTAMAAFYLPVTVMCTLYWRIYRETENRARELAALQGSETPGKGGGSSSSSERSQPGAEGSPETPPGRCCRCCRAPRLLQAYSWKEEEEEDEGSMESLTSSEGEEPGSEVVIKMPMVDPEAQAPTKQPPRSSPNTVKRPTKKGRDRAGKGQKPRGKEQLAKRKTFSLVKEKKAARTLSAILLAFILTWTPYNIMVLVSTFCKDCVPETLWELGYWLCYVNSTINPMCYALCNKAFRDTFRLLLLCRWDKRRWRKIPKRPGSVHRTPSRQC
Sequence of Beta-2 adrenergic receptor (Homo sapiens) (P07550 whole entry, looked up): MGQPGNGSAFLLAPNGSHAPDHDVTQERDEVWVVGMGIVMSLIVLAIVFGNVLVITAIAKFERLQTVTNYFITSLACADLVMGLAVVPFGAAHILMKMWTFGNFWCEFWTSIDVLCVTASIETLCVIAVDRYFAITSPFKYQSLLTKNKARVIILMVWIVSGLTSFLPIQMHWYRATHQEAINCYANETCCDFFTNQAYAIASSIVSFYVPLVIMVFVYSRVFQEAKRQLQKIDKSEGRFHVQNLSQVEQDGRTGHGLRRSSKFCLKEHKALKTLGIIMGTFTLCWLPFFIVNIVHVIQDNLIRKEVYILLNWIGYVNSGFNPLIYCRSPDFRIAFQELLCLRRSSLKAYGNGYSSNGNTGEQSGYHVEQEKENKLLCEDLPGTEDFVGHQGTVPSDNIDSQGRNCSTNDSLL
Sequence of 5-hydroxytryptamine receptor 2A (Homo sapiens) (P28223 whole entry, looked up): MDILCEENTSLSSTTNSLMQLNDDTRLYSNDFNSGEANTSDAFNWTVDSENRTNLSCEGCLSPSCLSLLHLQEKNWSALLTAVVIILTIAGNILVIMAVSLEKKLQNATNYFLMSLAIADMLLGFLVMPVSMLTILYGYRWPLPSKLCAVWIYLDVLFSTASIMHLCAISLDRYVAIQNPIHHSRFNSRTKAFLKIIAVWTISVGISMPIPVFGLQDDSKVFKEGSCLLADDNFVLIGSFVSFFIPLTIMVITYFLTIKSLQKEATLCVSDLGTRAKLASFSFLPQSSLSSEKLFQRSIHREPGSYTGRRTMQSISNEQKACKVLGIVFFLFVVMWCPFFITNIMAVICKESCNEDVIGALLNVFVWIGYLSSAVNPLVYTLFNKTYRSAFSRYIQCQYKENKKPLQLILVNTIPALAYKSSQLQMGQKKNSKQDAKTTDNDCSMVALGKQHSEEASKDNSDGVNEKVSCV
Sequence of Gonadotropin-releasing hormone receptor (Homo sapiens) (P30968 whole entry, looked up): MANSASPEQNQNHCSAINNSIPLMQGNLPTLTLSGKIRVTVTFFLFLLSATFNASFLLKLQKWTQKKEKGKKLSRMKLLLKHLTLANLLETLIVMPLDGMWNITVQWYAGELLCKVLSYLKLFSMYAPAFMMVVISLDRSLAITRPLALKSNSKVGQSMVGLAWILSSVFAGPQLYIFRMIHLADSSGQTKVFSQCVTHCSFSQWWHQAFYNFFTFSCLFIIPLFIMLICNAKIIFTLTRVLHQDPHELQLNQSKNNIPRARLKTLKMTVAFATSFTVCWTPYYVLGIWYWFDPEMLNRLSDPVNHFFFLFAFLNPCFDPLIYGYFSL
Sequence of KiSS-1 receptor (Homo sapiens) (Q969F8 whole entry, looked up): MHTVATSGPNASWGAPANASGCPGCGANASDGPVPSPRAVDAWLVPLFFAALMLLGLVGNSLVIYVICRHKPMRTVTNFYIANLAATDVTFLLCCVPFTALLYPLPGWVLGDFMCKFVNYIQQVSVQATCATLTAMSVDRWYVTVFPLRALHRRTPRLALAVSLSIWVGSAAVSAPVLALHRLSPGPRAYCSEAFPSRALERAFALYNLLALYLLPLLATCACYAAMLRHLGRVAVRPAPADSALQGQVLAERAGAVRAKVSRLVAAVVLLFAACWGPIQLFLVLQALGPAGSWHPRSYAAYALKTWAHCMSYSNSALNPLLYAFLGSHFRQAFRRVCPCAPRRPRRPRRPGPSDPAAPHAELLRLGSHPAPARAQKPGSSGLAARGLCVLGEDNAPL

In the case of `CCCCCCCCCCOc1cc2c(=O)c(C(=O)OCC)c[nH]c2cc1OCC`, the activity change, negative = cytotoxicity [1] is reported as -4.24% [at 8.39 µM], the activity, positive = activation [2] is reported as -2.6% [at 8.39 µM] and the activity change [3] is reported as 0.343% [at 5.22 µM, active compounds read high]. The activation [4] was -0.128% [at 6.97 µM], the activation [5] was 0.101% [at 5.23 µM] and the activation [6] was 2.59% [at 5.99 µM]. It also gave an activation [7] of 0.878% [at 5.99 µM], an activity change, negative = cytotoxicity [8] of 0.282% [at 5.99 µM] and an activity change, negative = cytotoxicity [9] of 11.2% [at 5.99 µM]. The activation [10] was 4.71% [at 5.99 µM], the activity, negative = inhibition [11] was -9.72% [at 5.58 µM] and the activation [12] was 0.0185% [at 6.97 µM]. For the same compound, the activation [13] was 0.069% [at 8.39 µM], the activity change, negative = inhibition [14] was 0.102% [at 8.39 µM] and the activity change, negative = inhibition [15] was 4.81% [at 8.39 µM]. For the same compound, the activation [16] was -15.9% [at 8.39 µM] and the activity change, negative = inhibition [17] was 8.14% [at 8.38 µM].
For `CN1CCN(c2c(F)cc3c(=O)c(C(=O)O)cn4c3c2SCC4)CC1`, the Potency [1] was “inactive”, the Potency [2] was “inactive” and the Potency [3] was “inactive”. The outcome [4] was “inactive”, the outcome [5] was “inactive” and the Potency [6] was “inactive”. The Potency [7] was “inactive”, the Potency [8] was “inactive” and the Potency [9] was “inactive”. For the same compound, the Potency [18] was “inactive”, the Potency [19] was “inactive” and the Potency [11] was “inactive”. For the same compound, the Potency [12] was “inactive”, the Potency [15] was “inactive” and the Potency [20] was “inactive”. The Potency [17] was “inactive”.
With `CCc1nn(C2CCCCC2)c2cc(C3(C#N)CCC(C(=O)O)CC3)ccc12` (stereo unspecified) the Potency [1] was “inactive”, the Potency [2] was “inactive” and the Potency [3] was “inactive”. The outcome [4] was “inactive”, the outcome [5] was “inactive” and the Potency [6] was “inactive”. The Potency [7] was “inactive”, the Potency [8] was “inactive” and the Potency [9] was “inactive”. For the same compound, the Potency [18] was “inactive”, the Potency [19] was “inactive” and the Potency [11] was “inactive”. For the same compound, the Potency [12] was “inactive”, the Potency [15] was “inactive” and the Potency [16] was “inactive”. For the same compound, the Potency [17] was “inactive”.
In the case of `Cc1cc(O)c(C(C)(C)C)cc1C(C)(C)C`, the Potency [1] is reported as 27.3 µM (active), the Potency [2] is reported as “inactive” and the Potency [3] is reported as 38.9 µM (active). The outcome [4] was “inactive”, the outcome [5] was “inactive” and the Potency [6] was “inactive”. The Potency [7] was “inactive”, the Potency [8] was 18.2 µM (active) and the Potency [9] was 40.8 µM (active). The Potency [18] was 18.8 µM (active), the Potency [19] was 34.7 µM (active) and the Potency [11] was “inactive”. For the same compound, the Potency [12] was “inactive”, the Potency [16] was “inactive” and the Potency [17] was 43.3 µM (active).
For `CN(C)CCCOc1nn(Cc2ccccc2)c2ccccc12`, the Potency [1] was “inactive”, the Potency [2] was “inactive” and the Potency [3] was “inactive”. The outcome [4] was “inactive”, the outcome [5] was “inactive” and the Potency [6] was “inactive”. For the same compound, the Potency [7] was “inactive”, the Potency [8] was “inactive” and the Potency [9] was “inactive”. For the same compound, the Potency [18] was “inactive”, the Potency [19] was “inactive” and the Potency [11] was “inactive”. For the same compound, the Potency [12] was “inactive”, the Potency [13] was “inactive” and the Potency [15] was 26.6 µM (active). The Potency [16] was “inactive” and the Potency [17] was “inactive”.
In the case of `CC(C)(C)N`, the Potency [1] is reported as “inactive”, the Potency [2] is reported as “inactive” and the Potency [3] is reported as “inactive”. The outcome [4] was “inactive”, the outcome [5] was “inactive” and the Potency [6] was “inactive”. The Potency [7] was “inactive”, the Potency [8] was “inactive” and the Potency [10] was “inactive”. The Potency [18] was “inactive”, the Potency [19] was “inactive” and the Potency [11] was “inactive”. For the same compound, the Potency [12] was “inactive”, the Potency [13] was “inactive” and the Potency [14] was “inactive”. For the same compound, the Potency [15] was “inactive”, the Potency [20] was “inactive” and the Potency [16] was “inactive”.
With `O=Cc1c2ccccc2c(Cl)c2ccccc12` the Potency [1] was “inactive”, the Potency [2] was 7.51 µM (active) and the Potency [3] was “inactive”. The outcome [4] was “inactive”, the outcome [5] was “inactive” and the Potency [6] was “inactive”. For the same compound, the Potency [7] was “inactive”, the Potency [8] was “inactive” and the Potency [9] was “inactive”. For the same compound, the Potency [18] was “inactive”, the Potency [19] was “inactive” and the Potency [11] was “inactive”. The Potency [12] was “inactive”, the Potency [14] was “inactive” and the Potency [20] was “inactive”. The Potency [16] was “inactive” and the Potency [17] was “inactive”.
